{
  "source": "paper PMC4336329",
  "about": "(PLoS ONE, 2015)",
  "note": "In all, about 310,000 compounds went through this assay and about 14,000 (4.5%) showed an effect of 50% or more. Effects have a minus sign here. This is one part of a sample in which strong results are shown more often than they occur.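 Note: peak tail current of the secondary pulse compared with the same well before compound.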",
  "data": [
    {"target": "human ether-à-go-go-related gene (hERG) potassium channel (human, UniProt Q12809)", "sequence (Q12809 whole entry, looked up)": "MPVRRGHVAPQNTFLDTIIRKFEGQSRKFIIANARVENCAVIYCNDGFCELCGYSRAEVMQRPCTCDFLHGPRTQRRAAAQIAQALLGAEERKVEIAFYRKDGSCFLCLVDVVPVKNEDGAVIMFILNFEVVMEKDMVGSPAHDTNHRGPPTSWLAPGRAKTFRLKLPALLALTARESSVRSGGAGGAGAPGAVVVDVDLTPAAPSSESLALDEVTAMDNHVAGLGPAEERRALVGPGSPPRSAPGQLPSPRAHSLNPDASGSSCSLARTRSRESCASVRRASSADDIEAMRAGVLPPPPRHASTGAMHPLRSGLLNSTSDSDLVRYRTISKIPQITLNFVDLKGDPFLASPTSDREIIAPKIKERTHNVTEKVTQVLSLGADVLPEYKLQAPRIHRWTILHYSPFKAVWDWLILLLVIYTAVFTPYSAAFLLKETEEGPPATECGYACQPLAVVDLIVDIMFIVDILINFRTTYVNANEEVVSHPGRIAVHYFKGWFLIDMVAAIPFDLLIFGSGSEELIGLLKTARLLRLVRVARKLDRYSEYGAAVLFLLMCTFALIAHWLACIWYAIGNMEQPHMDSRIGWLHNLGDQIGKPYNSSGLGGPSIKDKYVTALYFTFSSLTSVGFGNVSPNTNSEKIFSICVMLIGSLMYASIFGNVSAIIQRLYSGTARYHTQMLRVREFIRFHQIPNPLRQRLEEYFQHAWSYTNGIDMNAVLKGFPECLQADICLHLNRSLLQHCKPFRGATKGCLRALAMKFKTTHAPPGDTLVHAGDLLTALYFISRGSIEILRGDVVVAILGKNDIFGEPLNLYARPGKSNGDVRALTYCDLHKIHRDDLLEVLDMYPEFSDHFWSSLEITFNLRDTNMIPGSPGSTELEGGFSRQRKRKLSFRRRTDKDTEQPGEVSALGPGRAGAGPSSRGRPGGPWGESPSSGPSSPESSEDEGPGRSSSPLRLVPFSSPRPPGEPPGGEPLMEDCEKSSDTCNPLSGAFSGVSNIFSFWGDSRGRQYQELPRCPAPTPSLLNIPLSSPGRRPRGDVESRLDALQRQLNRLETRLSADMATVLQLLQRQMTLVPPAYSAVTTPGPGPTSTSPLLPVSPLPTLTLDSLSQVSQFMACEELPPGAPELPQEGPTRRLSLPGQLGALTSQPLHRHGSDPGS", "assay": "primary screen, population patch clamp on CHO cells stably expressing hERG; higher = less effect of the substance", "units": {"hERG current change (%, negative = inhibition) at 10uM": "%"}, "values": [
      {"smiles": "CN(C)S(=O)(=O)c1cccc(NC(=S)N(CCC#N)Cc2cccnc2)c1", "hERG current change (%, negative = inhibition) at 10uM": -7.37},
      {"smiles": "CC(C)N(Cc1ccco1)/N=C/c1c(O)n(Cc2ccccc2)c(=O)[nH]c1=O", "hERG current change (%, negative = inhibition) at 10uM": 8.85},
      {"smiles": "O=C(NCCN1CCN(c2ccccc2)CC1)Nc1cccc(Cl)c1", "hERG current change (%, negative = inhibition) at 10uM": -55.7},
      {"smiles": "O=C(Cc1ccccc1)NCC(=O)N1CCCCCC1", "hERG current change (%, negative = inhibition) at 10uM": 9.71},
      {"smiles": "CCC(C(=O)N1CCN(c2ncccn2)CC1)c1ccccc1", "note": "(stereo not drawn)", "hERG current change (%, negative = inhibition) at 10uM": -0.742},
      {"smiles": "CCCn1c(=N)c(S(=O)(=O)c2ccc(F)cc2)cc2c(=O)n3cccc(C)c3nc21", "hERG current change (%, negative = inhibition) at 10uM": -4.16},
      {"smiles": "CC(C)N1C(=O)CCC1C(=O)N1CCC(Cc2ccccc2)CC1", "note": "(stereo not drawn)", "hERG current change (%, negative = inhibition) at 10uM": -25.3},
      {"smiles": "COc1cc(OC)nc(Oc2ccccc2C(=O)Oc2ccc(C)cc2)n1", "hERG current change (%, negative = inhibition) at 10uM": -25.1},
      {"smiles": "Cc1ccc(OC(C)C(=O)Nc2cc(C)on2)cc1", "note": "(stereo not drawn)", "hERG current change (%, negative = inhibition) at 10uM": 2.53},
      {"smiles": "O=C(/C=C/c1ccccc1)N/C(=C/c1ccccc1)C(=O)Nc1ccccc1O", "hERG current change (%, negative = inhibition) at 10uM": -27.3},
      {"smiles": "O=C1C(=Cc2ccco2)C(=O)c2ccccc21", "hERG current change (%, negative = inhibition) at 10uM": 8.17},
      {"smiles": "O=C(CSc1ncnc2ccccc12)NCC(=O)c1ccccc1", "hERG current change (%, negative = inhibition) at 10uM": 1.57},
      {"smiles": "COc1cccc(NCc2ccc([N+](=O)[O-])s2)c1", "hERG current change (%, negative = inhibition) at 10uM": -51},
      {"smiles": "CN1CCN(CCCNCc2cn(CCC#N)c3ccccc23)CC1.O=C(O)C(=O)O", "hERG current change (%, negative = inhibition) at 10uM": 9.43},
      {"smiles": "CC(=O)NCCC(=O)Nc1nc(-c2cccs2)c(-c2cccs2)s1", "hERG current change (%, negative = inhibition) at 10uM": -6.66},
      {"smiles": "O=CN1CCN(C(=O)c2cccc([N+](=O)[O-])c2)CC1", "hERG current change (%, negative = inhibition) at 10uM": -4.11},
      {"smiles": "CC(=O)Nc1nc2ccccc2n1CCN1CCOCC1", "hERG current change (%, negative = inhibition) at 10uM": 0.217},
      {"smiles": "N#CC1=C(N)OC(c2ccccc2)=C(C#N)C1c1ccc2c(c1)OCO2", "note": "(stereo not drawn)", "hERG current change (%, negative = inhibition) at 10uM": 14.3},
      {"smiles": "CCN1CCN(c2c(C=O)c(Cl)nc3ccc(OC)cc23)CC1", "hERG current change (%, negative = inhibition) at 10uM": -54.5},
      {"smiles": "CCCCSc1nnc(C)c(=O)[nH]1", "hERG current change (%, negative = inhibition) at 10uM": 3.25},
      {"smiles": "COc1ccc(C(=O)O)cc1S(=O)(=O)NC(C)C12CC3CC(CC(C3)C1)C2", "note": "(stereo not drawn)", "hERG current change (%, negative = inhibition) at 10uM": 1.27},
      {"smiles": "CCn1cc(C(=O)N2CCn3c(nc4ccccc43)C2)c(=O)c2ccc(C)nc21", "hERG current change (%, negative = inhibition) at 10uM": -12.4},
      {"smiles": "Cc1nc2ccccc2c(=O)n1Cc1ccc([N+](=O)[O-])cc1", "hERG current change (%, negative = inhibition) at 10uM": -74.4},
      {"smiles": "CN1CCN(C2Cc3ccccc3Sc3ccc(Cl)cc32)CC1.O=C([O-])/C=C\\C(=O)[O-]", "note": "(stereo not drawn)", "hERG current change (%, negative = inhibition) at 10uM": -65.9},
      {"smiles": "COc1ccc(CNC(=O)CN(Cc2ccc(Cl)cc2)S(C)(=O)=O)cc1", "hERG current change (%, negative = inhibition) at 10uM": -45.4},
      {"smiles": "CCN(CC)c1ccc(/C=C(/C#N)C(=O)NC(C)C)o1", "hERG current change (%, negative = inhibition) at 10uM": -1.68},
      {"smiles": "Oc1ccc(-c2nc3ccccn3c2NCc2ccc3c(c2)OCO3)cc1", "hERG current change (%, negative = inhibition) at 10uM": -45.8},
      {"smiles": "Cc1ccc(N(CC(=O)NCc2ccco2)C(=O)CCC(=O)Nc2nccs2)cc1", "hERG current change (%, negative = inhibition) at 10uM": -1.5},
      {"smiles": "Oc1cccc(Nc2nc(N3CCOCC3)nc(N3CCOCC3)n2)c1", "hERG current change (%, negative = inhibition) at 10uM": 8.76},
      {"smiles": "CN=C1S/C(=C\\c2cn(CC(=O)OC)c3ccccc23)C(=O)N1C", "hERG current change (%, negative = inhibition) at 10uM": 7.11},
      {"smiles": "N#C/C(=C(/O)CN1C(=O)c2ccccc2C1=O)c1nc2ccccc2[nH]1", "hERG current change (%, negative = inhibition) at 10uM": 11.6},
      {"smiles": "CC(C)(C)c1ccc(C(=O)N2CCC(=O)N(C(CO)Cc3ccccc3)CC2)cc1", "note": "(stereo not drawn)", "hERG current change (%, negative = inhibition) at 10uM": -16.7},
      {"smiles": "COc1cccc(-c2noc(CCC(=O)NC3CCCC3)n2)c1", "hERG current change (%, negative = inhibition) at 10uM": 7.42},
      {"smiles": "CCOc1ccc(NC(=O)C2CCC(C)(C(=O)O)C2(C)C)cc1", "note": "(stereo not drawn)", "hERG current change (%, negative = inhibition) at 10uM": 6.49},
      {"smiles": "CCCn1c(N)c(C(=O)CSc2nnc(Cc3ccccc3)o2)c(=O)n(C)c1=O", "hERG current change (%, negative = inhibition) at 10uM": -0.939},
      {"smiles": "O=C(CCS(=O)(=O)c1cccc2nonc12)N1CCN(c2ccc(F)cc2)CC1", "hERG current change (%, negative = inhibition) at 10uM": -60.8},
      {"smiles": "COCCCNC(=O)CCc1nc2cccnc2n1Cc1ccccc1", "hERG current change (%, negative = inhibition) at 10uM": -29.8},
      {"smiles": "O=C(CCCSc1nc2ccccc2c(=O)[nH]1)c1ccc(F)cc1", "hERG current change (%, negative = inhibition) at 10uM": 3.3},
      {"smiles": "O=C(NC1CCCN(Cc2ccccc2F)C1)c1cccc(N2CCCC2=O)c1", "note": "(stereo not drawn)", "hERG current change (%, negative = inhibition) at 10uM": 4.16},
      {"smiles": "Cc1cc(C)cc(N(CCC#N)C(=O)COC(=O)CCc2c[nH]c3ccccc23)c1", "hERG current change (%, negative = inhibition) at 10uM": -32.6},
      {"smiles": "CCOc1ccc(Cc2c(C)[nH]c3ccc(C(=O)O)cc3c2=S)cc1", "hERG current change (%, negative = inhibition) at 10uM": -9.2},
      {"smiles": "Nc1nc(SCc2ccc(Cl)cc2)ns1", "hERG current change (%, negative = inhibition) at 10uM": -7},
      {"smiles": "CCCOc1ccc(S(=O)(=O)N2CCCC2)cc1[N+](=O)[O-]", "hERG current change (%, negative = inhibition) at 10uM": -30.1},
      {"smiles": "CC1(C)CC2CC(C)(CN2CC(O)c2ccccc2)C1.O=C(O)C(=O)O", "note": "(stereo not drawn)", "hERG current change (%, negative = inhibition) at 10uM": -42.5},
      {"smiles": "O=C(NCCc1ccccc1)C1CCN(C(=O)c2ccc(F)cc2)CC1", "hERG current change (%, negative = inhibition) at 10uM": -2.25},
      {"smiles": "Cc1c(C)c2ccc(OCC(=O)N3CCC(C(=O)O)CC3)cc2oc1=O", "hERG current change (%, negative = inhibition) at 10uM": -6.41},
      {"smiles": "Cc1cccn2c(=O)c3cc(C(=O)N4CCN(Cc5ccccc5)CC4)sc3nc12", "hERG current change (%, negative = inhibition) at 10uM": -79.7},
      {"smiles": "COc1ccc(N2CCOCC2)c(NC(=O)c2cccnc2)c1", "hERG current change (%, negative = inhibition) at 10uM": 12.8},
      {"smiles": "COc1ccc(NC(=O)c2cccc(N3C(=O)C4C5C=CC(C5)C4C3=O)c2)cc1Cl", "note": "(stereo not drawn)", "hERG current change (%, negative = inhibition) at 10uM": 2.2},
      {"smiles": "Cc1cc(C)cc(NC(=O)CSc2nnc(-c3ccccc3C)o2)c1", "hERG current change (%, negative = inhibition) at 10uM": 3.37},
      {"smiles": "CCOc1ccc(NC(=O)CN2CCN(Cc3c(F)cccc3F)CC2)cc1", "hERG current change (%, negative = inhibition) at 10uM": -75.3},
      {"smiles": "Cc1ccc(C(=O)N[C@@H](C)CN2C3=NC[C@H](Cc4ccccc4)N3C[C@H]2Cc2ccc(O)cc2)cc1Br", "hERG current change (%, negative = inhibition) at 10uM": -82.5},
      {"smiles": "CCCCCCCCCCOC(=O)Cn1c(COc2ccccc2OC)[n+](C)c2ccccc21.[Cl-]", "hERG current change (%, negative = inhibition) at 10uM": -77.3},
      {"smiles": "O=C(c1ccco1)N1CCN(Cc2c(Cl)cccc2Cl)CC1", "hERG current change (%, negative = inhibition) at 10uM": -8.42}
    ]}
  ]
}
